PubChem BioAssay (NCI)
This is part of a sample that, as a whole, favours compounds with a hit. Of some 83,000 tested, about 20% had one in any assay.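 48-hour exposure, single concentration, 96-well plates; percent growth endpoint where 0 means no net growth. Active: below 10.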 Unmarked numbers belong to inactive results. Active and inactive are the calls of the source.

Assays:
Test in all cases: NCI-60 one-dose screen, 48 h (100 = growth as untreated, 0 = no growth, -100 = all killed)
Conditions in all cases: 10 µM unless noted
NCI-H23 lung = tested on: NCI-H23 lung
NCI-H226 lung = tested on: NCI-H226 lung
NCI-H322M lung = tested on: NCI-H322M lung
HOP-62 NSCLC = tested on: HOP-62 NSCLC
NCI-H460 lung = tested on: NCI-H460 lung
HOP-92 NSCLC = tested on: HOP-92 NSCLC
NCI-H522 lung = tested on: NCI-H522 lung
A549/ATCC NSCLC = tested on: A549/ATCC NSCLC
786-0 renal = tested on: 786-0 renal
COLO 205 colon = tested on: COLO 205 colon
DU-145 prostate = tested on: DU-145 prostate
K-562 leukemia = tested on: K-562 leukemia
MALME-3M melanoma = tested on: MALME-3M melanoma
MDA-MB-231 breast = tested on: MDA-MB-231 breast
RXF 393 renal = tested on: RXF 393 renal
SF-268 CNS = tested on: SF-268 CNS
SF-295 CNS = tested on: SF-295 CNS
SF-539 CNS = tested on: SF-539 CNS
UACC-257 melanoma = tested on: UACC-257 melanoma
M14 melanoma = tested on: M14 melanoma

Compound	growth (NCI-H23 lung)	growth (NCI-H226 lung)	growth (NCI-H322M lung)	growth (HOP-62 NSCLC)	growth (NCI-H460 lung)	growth (HOP-92 NSCLC)	growth (NCI-H522 lung)	growth (A549/ATCC NSCLC)	growth (786-0 renal)	growth (COLO 205 colon)	growth (DU-145 prostate)	growth (K-562 leukemia)	growth (MALME-3M melanoma)	growth (MDA-MB-231 breast)	growth (RXF 393 renal)	growth (SF-268 CNS)	growth (SF-295 CNS)	growth (SF-539 CNS)	growth (UACC-257 melanoma)	growth (M14 melanoma)
CC(=O)O[C@H](C[C@H](C(C)C)N(C)C(=O)[C@@H](NC(=O)[C@H]1CCCCN1C)C(C)(C)C)c1nc(C(=O)N[C@@H](Cc2ccccc2)C[C@H](C)C(=O)O)cs1	37.8%	61.4%	41.8%	19.7%	4.25% (active)	35.3%	-24.7% (active)	9.66% (active)	11.1%	-59.1% (active)	0.642% (active)	5.51% (active)	66.7%	6.25% (active)	39.5%	24.1%	-0.638% (active)	-10.9% (active)	47%	3.36% (active)
Cn1cc(C2=C(c3cn(C4CCN(Cc5ccccn5)CC4)c4ccccc34)C(=O)NC2=O)c2ccccc21	53.6%	93.5%	37.2%	68%	74.9%	69.8%	48.8%	50.8%	79.7%	6.03% (active)	70%	91.3%	-3.24% (active)	79.8%	90.9%	82.8%	97.1%	89.6%	-0.885% (active)	16.5%
COC(=O)[C@@H](C)C[C@H](Cc1ccccc1)NC(=O)c1csc([C@@H](C[C@H](C(C)C)N(C)C(=O)[C@H](C)NC(=O)[C@H]2CCCN2C)OC(C)=O)n1	60.8%	68.2%	63.7%	63.6%	30.9%	37.6%	-10.7% (active)	83%	45%	22.8%	51.6%	11.5%	56.2%	63.6%	21.8%	53.9%	31.1%	39.9%	36.4%	37.5%
CC(=O)Nc1nc2c(s1)CC[C@@]1(C)C2=CC[C@H]2[C@@H]3CC[C@H](O)[C@@]3(C)CC[C@@H]21	73.3%	89.9%	79.8%	67.1%	27.3%	84.7%	51.6%	56%	35.7%	72.2%	81.7%	17.5%	56.9%	81.5%	23.5%	73.4%	36.4%	8.5% (active)	82%	36%
C#Cc1ccc2c(c1)C(c1ccccc1F)=NCC(=O)N2C	57.8%	73.1%	69.6%	48.3%	18.9%	73.2%	8.61% (active)	47.9%	63.4%	18.4%	69.9%	16.7%	76.7%	50.6%	73.8%	56.3%	35.6%	53%	67.1%	16.9%
O=C1C2C(C(=O)[N]1[Hg][c]1cccs1)C1(Cl)C(Cl)=C(Cl)C2(Cl)C1(Cl)Cl (stereo not given)	-1.96% (active)	97.1%	78.3%	10.5%	52.7%	-51.4% (active)	-89.8% (active)	80.4%	-90.2% (active)	-71.4% (active)	53.8%	-2.45% (active)	-63.7% (active)	-56.2% (active)	-83.5% (active)	32.3%	58.3%	12.6%	-50.8% (active)	-57.9% (active)
CC(=O)O[C@H]1C(=O)[C@@]2(C)[C@H]([C@H](OC(=O)c3ccccc3)[C@]3(O)C[C@H](OC(=O)[C@H](OC(=O)OC[C@@H]4COC(C)(C)O4)[C@@H](NC(=O)c4ccccc4)c4ccccc4)C(C)=C1C3(C)C)[C@]1(OC(C)=O)CO[C@@H]1C[C@@H]2O	19.9%	60.4%	14.4%	19.3%	3.59% (active)	64.6%	1.08% (active)	11.9%	19.4%	-28.4% (active)	6.23% (active)	13.8%	28.9%	2.49% (active)	-9.73% (active)	32%	-7.77% (active)	-9.82% (active)	50.1%	-20% (active)
